# Reference: the antibiotic and cytotoxicity screens of Wong et al. (2023)
# Among all 39,000 compounds or so, about 3,300 (8.5%) were called active. Only a selection was taken, and actives are over-represented in it overall.
# System: HepG2
# Assay: cytotoxicity call (relative viability < 0.9)
# Conditions: 10 µM
row,SMILES,cytotoxicity call
1,C[C@H](CO)N1C[C@H](C)[C@H](CN(C)Cc2ccccc2)OCCCC[C@H](C)Oc2ccc(NS(=O)(=O)c3ccccc3)cc2C1=O,inactive
2,Cc1noc(C)c1NC(=O)Nc1ccc2c(c1)C(=O)N([C@@H](C)CO)C[C@H](C)[C@H](CN(C)C(=O)Nc1ccc3c(c1)OCO3)OCCCC[C@H](C)O2,inactive
3,CSc1scc(-c2cc(Cl)cc(Cl)c2)c1C#N,inactive
4,C[C@@H]1CCCCO[C@@H](CN(C)C(=O)Nc2ccc3c(c2)OCO3)[C@H](C)CN([C@H](C)CO)C(=O)c2cc(NC(=O)c3ccncc3)ccc2O1,inactive
5,C[C@@H]1CN([C@H](C)CO)C(=O)c2cccc(NC(=O)C3CC3)c2O[C@@H]1CN(C)C(=O)Nc1ccc2c(c1)OCO2,inactive
6,C[C@H]1CCCCO[C@@H](CN(C)C(=O)Nc2ccc3c(c2)OCO3)[C@@H](C)CN([C@@H](C)CO)C(=O)c2cc(NS(=O)(=O)c3ccc(F)cc3)ccc2O1,inactive
7,C[C@H]1CN([C@@H](C)CO)S(=O)(=O)c2ccc(C#Cc3ccccc3)cc2O[C@@H]1CN(C)C(=O)CN(C)C,inactive
8,C[C@@H]1CCCCO[C@@H](CN(C)CC2CCCCC2)[C@@H](C)CN([C@@H](C)CO)C(=O)c2cc(NC(=O)Cc3ccccc3)ccc2O1,inactive
9,COc1ccc2[nH]c(=O)[nH]c(=O)c2c1,active
10,Cc1ccc(S(=O)(=O)Nc2ccc3c(c2)C(=O)N([C@H](C)CO)C[C@@H](C)[C@H](CN(C)C(=O)Nc2ccc(C(F)(F)F)cc2)OCCCC[C@H](C)O3)cc1,inactive
11,CCn1c(=S)[nH]c2ccccc21,inactive
12,O=C1CN(S(=O)(=O)Cc2ccccc2)C[C@H]2[C@H](c3ccc(C#Cc4cccc(F)c4)cc3)[C@H](CO)N12,active
13,C[C@@H]1CCCCO[C@H](CN(C)C(=O)C2CCCCC2)[C@@H](C)CN([C@@H](C)CO)C(=O)c2cc(NS(=O)(=O)c3ccc(F)cc3)ccc2O1,inactive
14,C[C@@H]1CCCCO[C@@H](CN(C)Cc2ccc(Cl)c(Cl)c2)[C@H](C)CN([C@@H](C)CO)C(=O)c2cc(NS(=O)(=O)c3ccc(F)cc3)ccc2O1,active
15,C[C@@H]1CN([C@H](C)CO)C(=O)c2cc(NC(=O)Cn3cnnn3)ccc2O[C@H]1CN(C)S(=O)(=O)c1cn(C)cn1,inactive
16,COc1cccc(NC(=O)N(C)C[C@@H]2Oc3cc(Br)ccc3S(=O)(=O)N([C@@H](C)CO)C[C@H]2C)c1,inactive
17,C[C@@H]1CCCCO[C@@H](CN(C)S(=O)(=O)c2ccccc2)[C@H](C)CN([C@H](C)CO)C(=O)c2cc(NS(=O)(=O)c3ccc(Cl)cc3)ccc2O1,inactive
18,O=C(CN1CCNCC1)c1ccc(F)cc1,inactive
19,C[C@@H]1CCCCO[C@H](CN(C)CC2CCCCC2)[C@@H](C)CN([C@H](C)CO)C(=O)c2cc(NC(=O)CCC(F)(F)F)ccc2O1,inactive
20,O=C(C[C@H]1CC[C@H]2[C@@H](COC[C@@H](O)CN2C(=O)c2ccc3c(c2)OCO3)O1)NC1Cc2ccccc2C1,inactive
21,C[C@@H]1CCCCO[C@H](CN(C)C(=O)C2CCCCC2)[C@H](C)CN([C@H](C)CO)C(=O)c2cc(NS(=O)(=O)c3cccs3)ccc2O1,inactive

row,SMILES,cytotoxicity call
1,Cc1ccccc1S(=O)(=O)N1C[C@@H](O)COC[C@@H]2O[C@H](CC(=O)NCCc3ccncc3)CC[C@H]21,inactive
2,CC(C)NC(=O)Nc1ccc2c(c1)CC(=O)N([C@@H](C)CO)C[C@H](C)[C@@H](CN(C)Cc1ccc(C(=O)O)cc1)O2,inactive
3,CCc1nc(N)nc(N)c1-c1ccc(Cl)cc1,active
4,C[C@@H]1CN([C@H](C)CO)C(=O)c2cc(NC(=O)Nc3ccc(F)cc3)ccc2O[C@@H](C)CCCCO[C@@H]1CN(C)Cc1ccc(Cl)c(Cl)c1,inactive
5,COc1ccc([Si](C)(C)[C@@H]2[C@@H](CCO)O[C@]3(C(=O)N(Cc4cccc(N5CCCCC5=O)c4)c4ccccc43)[C@H]2C)cc1,inactive
6,Cc1cccc(S(=O)(=O)N2C[C@@H](O)COC[C@H]3O[C@H](CC(=O)NCc4ccc(Cl)c(Cl)c4)CC[C@@H]32)c1,inactive
7,C[C@@H]1CN([C@H](C)CO)C(=O)Cc2cc(NC(=O)Nc3cccc4ccccc34)ccc2O[C@@H]1CN(C)Cc1ccc(-c2ccccc2)cc1,inactive
8,C[C@@H]1CCCCO[C@H](CN(C)S(=O)(=O)c2ccc(Cl)cc2)[C@H](C)CN([C@H](C)CO)C(=O)c2cc(NS(=O)(=O)c3cccs3)ccc2O1,inactive
9,NS(=O)(=O)c1ccc(NC(=O)C2CC2)cc1,active
10,C[C@H](CO)N1C[C@H](C)[C@H](CN(C)Cc2ccccc2)OCCCC[C@H](C)Oc2ccc(NC(=O)Nc3cccc4ccccc34)cc2C1=O,inactive
11,CC(C)n1c(=S)[nH]c2ccccc21,active
12,C[C@@H]1CN([C@@H](C)CO)C(=O)c2cc(NC(=O)Cn3cnnn3)ccc2O[C@H]1CN(C)Cc1ccc(C(=O)Nc2ccccc2N)cc1,inactive
13,C[C@H](CO)N1C[C@H](C)[C@@H](CN(C)S(=O)(=O)c2ccc(F)cc2)OCCCC[C@H](C)Oc2ccc(NC(=O)Nc3ccc(F)cc3)cc2C1=O,inactive
14,CN(C)CC(=O)N[C@@H]1CC[C@@H](CCNS(=O)(=O)c2ccccc2)O[C@@H]1CO,active
15,C[C@@H]1CCCCO[C@@H](CN(C)C(=O)Nc2ccccc2)[C@H](C)CN([C@@H](C)CO)C(=O)c2cc(NC(=O)Cc3ccccc3)ccc2O1,inactive
16,OC[C@H]1O[C@@H](n2cnc3c(NC4CCCC4)ncnc32)[C@H](O)[C@@H]1O,inactive
17,C[C@H](CO)N1C[C@H](C)[C@@H](CN(C)Cc2ccc(Cl)c(Cl)c2)Oc2ccc(NS(=O)(=O)c3ccccc3)cc2C1=O,inactive
18,C[C@H](CO)N1C[C@H](C)[C@H](CN(C)Cc2ccc(C(=O)O)cc2)Oc2c(NC(=O)C3CCOCC3)cccc2C1=O,inactive
19,CC(O)C(N)C(=O)O (configuration not stated),inactive
20,CCS(=O)(=O)Nc1ccc2c(c1)C(=O)N(C)[C@@H]1CC[C@@H](CC(=O)NCc3ccc(OC)cc3)O[C@H]1CO2,inactive
21,CCn1c(C)cn2c3c(=O)n(CCN4CCOCC4)c(=O)n(C)c3nc12,inactive

row,SMILES,cytotoxicity call
1,C[C@@H]1CN([C@H](C)CO)C(=O)Cc2cc(NC(=O)NC3CCCCC3)ccc2O[C@H]1CN(C)S(=O)(=O)c1cn(C)cn1,inactive
2,CCCCCOc1ccc(-c2ccc(-c3ccc(C(=O)N[C@H]4C[C@@H](O)[C@@H](O)NC(=O)[C@@H]5[C@@H](O)[C@@H](C)CN5C(=O)[C@H]([C@@H](C)O)NC(=O)[C@H]([C@H](O)[C@@H](O)c5ccc(O)cc5)NC(=O)[C@@H]5C[C@@H](O)CN5C(=O)[C@H]([C@@H](C)O)NC4=O)cc3)cc2)cc1,active
3,Cc1ccc(S(=O)(=O)N(C)C[C@@H]2OCCCC[C@H](C)Oc3ccc(NS(=O)(=O)c4ccc(Cl)cc4)cc3C(=O)N([C@@H](C)CO)C[C@@H]2C)cc1,active
4,CC(C)(O)[C@@H]1CC[C@]2(CO)[C@@H](O)CC[C@](C)(O)[C@H]2[C@@H]1O[C@@H]1O[C@H](CO)[C@@H](O)[C@H](O)[C@H]1O,inactive
5,Cc1ccc(S(=O)(=O)Nc2ccc3c(c2)C(=O)N([C@H](C)CO)C[C@H](C)[C@H](CN(C)C(=O)Nc2ccc4c(c2)OCO4)OCCCC[C@H](C)O3)cc1,active
6,CC(C)NC(=O)Nc1ccc2c(c1)C(=O)N([C@H](C)CO)C[C@H](C)[C@@H](CN(C)Cc1ccc(Oc3ccccc3)cc1)O2,inactive
7,COc1ccc([Si](C)(C)[C@@H]2[C@@H](CCn3cc([C@H](O)c4ccccc4)nn3)O[C@]3(C(=O)N(c4ccccc4)c4ccccc43)[C@H]2C)cc1,inactive
8,COc1cccc(S(=O)(=O)N(C)C[C@@H]2Oc3ncc(C#CCC(C)C)cc3C(=O)N([C@H](C)CO)C[C@H]2C)c1,inactive
9,O=C(C[C@@H]1C[C@H]2c3cc(NC(=O)C4CCOCC4)ccc3O[C@H]2[C@H](CO)O1)NCc1ccc(Cl)cc1,inactive
10,CCOc1ccc(NC(=O)CC(C)O)cc1 (configuration not stated),inactive
11,C[C@@H]1CN([C@H](C)CO)C(=O)c2cc(NS(=O)(=O)c3ccccc3)ccc2O[C@@H]1CN(C)C(=O)Nc1cccc2ccccc12,active
12,Cn1ccc(C(=O)N2CCC3(CCOC[C@@H]3NS(C)(=O)=O)CC2)n1,inactive
13,C[C@H](CO)N1C[C@H](C)[C@H](CN(C)Cc2ccc(Cl)c(Cl)c2)Oc2ccc(NC(=O)Nc3ccccc3)cc2C1=O,inactive
14,Oc1c(I)cc(I)c2cccnc12,active
15,CCSC(=S)N[C@H]1CCS(=O)(=O)C1,inactive
16,C[C@H](CO)N1C[C@H](C)[C@@H](CN(C)S(=O)(=O)c2cccs2)Oc2ccc(NS(=O)(=O)c3cccs3)cc2CC1=O,active
17,COCC(=O)N1CC[C@]2(CC1)CN([C@H](CO)c1c2c2ccc(cc2n1C)OC)C(=O)Cc1ccccc1,active
18,CC(C)OC(=O)[C@H](C)N[P@](=O)(OC[C@H]1O[C@@H](n2ccc(=O)[nH]c2=O)[C@@](C)(O)[C@@H]1O)Oc1ccccc1,inactive
19,COc1ccc(S(=O)(=O)Nc2ccc3c(c2)C(=O)N([C@H](C)CO)C[C@@H](C)[C@H](CN(C)C(=O)C2CCCCC2)OCCCC[C@H](C)O3)cc1,inactive
20,C[C@H](CO)N1C[C@H](C)[C@@H](CN(C)Cc2cncnc2)Oc2ncc(C#C[C@@H](C)O)cc2C1=O,inactive
